Drawing on PubChem BioAssay (EPA / NIEHS), this text covers outcome and AC50 for six compounds.

Read-out in test [1]: Interleukin-1 alpha (IL1a), IL1A (gene 3552)
The experiment in a line: BSK_LPS_IL1a: BioMAP Diversity Plus: LPS Assay for Interleukin-1 alpha (IL1a) Biomarker Activity (AID 2283080). Particulars: primary human HUVEC with PBMC; actives raise or lower the signal. The method, boiled down: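 Measured: IL-1 alpha via ELISA at 24 h in LPS-activated human umbilical vein endothelium–PBMC co-culture. Baseline: DMSO, bidirectional fitting.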

Read-out in test [2]: Monocyte Chemoattractant Protein-1 (MCP1), CCL2 (gene 6347)
The experiment in a line: BSK_LPS_MCP1: BioMAP Diversity Plus: LPS Assay for Monocyte Chemoattractant Protein-1 (MCP1) Biomarker Activity (AID 2283081).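 On AC50: secreted MCP-1 protein quantified by ELISA in culture supernatant.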 The conditions noted are these: primary human HUVEC with PBMC; actives raise or lower the signal. In outline:
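LPS-stimulated HUVEC/PBMC co-culture; chemical, 24 h; MCP-1 by ELISA; bidirectional fit vs DMSO; cytotoxicity via SRB (0.1% stain, 10% TCA fix, 560 nm) in parallel wells.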

The nature of test [3]: BSK_LPS_PGE2: BioMAP Diversity Plus: LPS Assay for Prostaglandin E2 (PGE2) Biomarker Activity (AID 2283082).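 On AC50: secreted prostaglandin E2 measured by ELISA in LPS-stimulated co-culture.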 The conditions noted are these: primary human HUVEC with PBMC; actives raise or lower the signal. In outline:
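ELISA read-out of PGE2 from human umbilical vein endothelial cells co-cultured with peripheral blood mononuclear cells under LPS, 24 h post-dose. Gain or loss of signal scored relative to DMSO baseline.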

Read-out in test [4]: Macrophage colony-stimulating factor (MCSF), CSF1 (gene 1435)
The experiment in a line: BSK_LPS_MCSF: BioMAP Diversity Plus: LPS Assay for Macrophage colony-stimulating factor (MCSF) Biomarker Activity (AID 2283083). Particulars: primary human HUVEC with PBMC; actives raise or lower the signal. In outline:
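Compound is added to a human vascular primary co-culture of umbilical vein endothelium and blood mononuclear cells. After 24 h, M-CSF is quantified by ELISA. Signal changes are fitted in both directions against DMSO.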

Read-out in test [5]: Tissue Factor, F3 (gene 2152)
Put plainly: BSK_LPS_TissueFactor: BioMAP Diversity Plus: LPS Assay for Tissue Factor Biomarker Activity (AID 2283084). Particulars: primary human HUVEC with PBMC; actives raise or lower the signal. In outline:
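In this co-culture system of umbilical vein endothelium with PBMC, stimulated with LPS, cell-surface CD142 is detected by ELISA at 24 h. Endpoint values derive from bidirectional fitting, DMSO serving as baseline.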

Read-out in test [6]: Tumor necrosis factor (Homo sapiens) (UniProt P01375)
Put plainly: BSK_LPS_TNFa: BioMAP Diversity Plus: LPS Assay for Tumour Necrosis Factor alpha (TNFa) Biomarker Activity (AID 2283085).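 On AC50: TNFa protein level quantified by ELISA in the co-culture.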 The conditions noted are these: primary human HUVEC with PBMC; actives raise or lower the signal. In outline: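 HUVEC/PBMC co-culture, LPS-stimulated; 24 h post-dose; TNFa by ELISA; gain or loss of signal fitted bidirectionally vs DMSO baseline.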

Read-out in test [7]: Vascular cell adhesion molecule 1 (VCAM1), VCAM1 (gene 7412)
Put plainly: BSK_LPS_VCAM1: BioMAP Diversity Plus: LPS Assay for Vascular cell adhesion molecule 1 (VCAM1) Biomarker Activity (AID 2283086). The conditions noted are these: primary human HUVEC with PBMC; actives raise or lower the signal. In outline: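 ELISA read-out of VCAM-1 at 24 h post-dosing in an LPS-driven HUVEC/PBMC primary human co-culture; gain or loss of signal fitted bidirectionally against DMSO baseline. Cytotoxicity tracked in parallel cultures by SRB total-protein staining.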

Read-out in test [8]: CD38, CD38 (gene 952)
The experiment in a line: BSK_SAg_CD38: BioMAP Diversity Plus: SAg Assay for CD38 Biomarker Activity (AID 2283087). The conditions noted are these: primary human HUVEC with PBMC; actives raise or lower the signal. In outline:
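Measures CD38 on a human endothelial/PBMC co-culture driven by SEB and TSST-1, 24 h after compound exposure, using ELISA with fluorescence detection; DMSO defines baseline for bidirectional curve fitting.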

Read-out in test [9]: CD40, CD40 (gene 958)
Put plainly: BSK_SAg_CD40: BioMAP Diversity Plus: SAg Assay for CD40 Biomarker Activity (AID 2283088). The conditions noted are these: primary human HUVEC with PBMC; actives raise or lower the signal. The method, boiled down: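 Fluorescence ELISA read-out of CD40 from umbilical vein endothelium plus peripheral blood mononuclear cells, sampled 24 h after dosing. Values come from bidirectional curve fitting with DMSO as baseline.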

Read-out in test [10]: CD69, CD69 (gene 969)
Put plainly: BSK_SAg_CD69: BioMAP Diversity Plus: SAg Assay for CD69 Biomarker Activity (AID 2283089).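 On AC50: cell surface CD69 protein quantified by ELISA with fluorescence detection.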 Particulars: primary human HUVEC with PBMC; actives raise or lower the signal. The method, boiled down: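 HUVEC co-cultured with PBMC were dosed with chemical, and CD69 was measured by ELISA with fluorescence read-out 24 h later. Bidirectional curve fitting used DMSO as negative control and activity baseline.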

Read-out in test [11]: Monocyte Chemoattractant Protein-1 (MCP1), CCL2 (gene 6347)
The experiment in a line: BSK_SAg_MCP1: BioMAP Diversity Plus: SAg Assay for Monocyte Chemoattractant Protein-1 (MCP1) Biomarker Activity (AID 2283090). The conditions noted are these: primary human HUVEC with PBMC; actives raise or lower the signal. In outline: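 Values derive from bidirectional fitting of ELISA-measured MCP1 against DMSO controls. Readings were taken 24 h after dosing human vascular endothelial cells co-cultured with peripheral blood mononuclear cells under superantigen stimulation.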

Read-out in test [12]: E-selectin (Homo sapiens) (UniProt P16581)
Put plainly: BSK_SAg_Eselectin: BioMAP Diversity Plus: SAg Assay for Eselectin Biomarker Activity (AID 2283091). Particulars: primary human HUVEC with PBMC; actives raise or lower the signal. The method, boiled down: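 Primary human endothelial cells and peripheral blood mononuclear cells were co-cultured and exposed to chemical for 24 hours. E-selectin levels were then quantified by ELISA, with bidirectional curve fitting normalised to DMSO controls.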

Read-out in test [13]: Monokine induced gamma interferon (MIG), CXCL9 (gene 4283)
The experiment in a line: BSK_SAg_MIG: BioMAP Diversity Plus: SAg Assay for Monokine induced gamma interferon (MIG) Biomarker Activity (AID 2283092). Particulars: primary human HUVEC with PBMC; actives raise or lower the signal. In outline: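 HUVEC plus human PBMC co-culture, chemicals dosed and MIG (CXCL9) quantified by ELISA at 24 h. Bidirectional curve fitting against DMSO as negative control and baseline, so both gain and loss of signal count as activity.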

Test [14] is described as follows: BSK_SAg_PBMCCytotoxicity: PBMC Cytotoxicity Assessment in the BioMAP Diversity Plus: SAg Assay (AID 2283093).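 Further: fitted both ways against DMSO so a hit may be loss or gain of signal.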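 On AC50: PBMC superantigen activated with SEB plus TSST-1 one hour after compound addition.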 Particulars: primary human HUVEC with PBMC. The method, boiled down:
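PBMC viability by Alamar Blue reduction, fluorescence read at 546/580 nm after 6 h dye exposure. Cells were dosed 1 h before SEB plus TSST-1 activation (20 ng/mL final each), then held 90 h; endothelial/PBMC human co-culture.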

Read-out in test [15]: Interleukin-8 (IL8), CXCL8 (gene 3576)
The experiment in a line: BSK_SAg_IL8: BioMAP Diversity Plus: SAg Assay for Interleukin-8 (IL8) Biomarker Activity (AID 2283094). The conditions noted are these: primary human HUVEC with PBMC; actives raise or lower the signal. The method, boiled down: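 HUVEC/PBMC co-culture, 24 h post-dose; IL-8 by ELISA. Gain or loss of signal fitted bidirectionally vs DMSO baseline.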

Test [16] can be described thus: BSK_SAg_Proliferation: Cell Proliferation Assessment in the BioMAP Diversity Plus: SAg Assay (AID 2283095).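 Further: relative cell number as total protein by SRB absorbance in sub-confluent culture.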 Particulars: primary human HUVEC with PBMC. In outline: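 HUVEC/PBMC co-culture, 96-well. TCA-fixed (10%), 0.1% SRB stain, A560 at 96 h. Protein content used as viability readout; bidirectional fitting vs DMSO control.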
A short description of test [17]: BSK_SAg_SRB: Viability Assessment in the BioMAP Diversity Plus: SAg Assay (AID 2283096).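 Further: cells read one day after compound addition; hits may be either gain or loss of signal compared with DMSO.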 The conditions noted are these: primary human HUVEC with PBMC. The method, boiled down: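 Compounds were added to a human vascular co-culture of umbilical vein endothelium and PBMC. After 24 h, parallel cultures were fixed with 10% TCA, stained with 0.1% sulforhodamine B and read at 560 nm. Gain or loss of signal was fitted relative to DMSO.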

In test [18] the target is human CYP19A1, CYP19A1 (gene 1588) (UniProt P11511). Put plainly: NVS_ADME_hCYP19A1: NovaScreen (NVS) CYP450-related Enzyme Activity (ADME) Assay for human CYP19A1 (AID 2283098; active means hit-call score of the fitted dose curve at least 0.9, where 1 is the maximum;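 on AC50: potency for inhibitors seen as loss of fluorescent enzyme signal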). The method, boiled down: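 Fluorescence intensity read-out; activity taken as signal loss relative to acetonitrile vehicle. Extracted enzyme, specific substrate, no cells, 0.5 h exposure. Duplicate single-point screen at 10 uM, then concentration–response follow-up for actives.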
human CYP19A1, CYP19A1 (gene 1588), sequence (P11511 whole entry, looked up): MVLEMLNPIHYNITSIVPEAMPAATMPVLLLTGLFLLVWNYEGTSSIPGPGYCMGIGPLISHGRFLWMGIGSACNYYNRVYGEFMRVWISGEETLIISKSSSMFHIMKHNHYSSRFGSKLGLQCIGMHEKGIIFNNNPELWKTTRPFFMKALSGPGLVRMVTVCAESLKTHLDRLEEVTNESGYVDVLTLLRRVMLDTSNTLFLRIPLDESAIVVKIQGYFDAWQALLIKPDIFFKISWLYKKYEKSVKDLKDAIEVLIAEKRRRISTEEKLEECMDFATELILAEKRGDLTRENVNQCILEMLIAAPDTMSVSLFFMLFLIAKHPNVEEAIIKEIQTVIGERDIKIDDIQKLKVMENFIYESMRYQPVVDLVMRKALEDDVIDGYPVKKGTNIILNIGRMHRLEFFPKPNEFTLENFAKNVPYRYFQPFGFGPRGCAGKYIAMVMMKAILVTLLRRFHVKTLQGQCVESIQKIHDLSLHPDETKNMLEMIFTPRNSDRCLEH

Test [19] has as its target human CYP1A1, CYP1A1 (gene 1543) (UniProt P04798). Put plainly: NVS_ADME_hCYP1A1: NovaScreen (NVS) CYP450-related Enzyme Activity (ADME) Assay for human CYP1A1 (AID 2283100; active means hit-call score of the fitted dose curve at least 0.9, where 1 is the maximum). In outline: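 Compounds first went through duplicate single-concentration testing at 10 uM against purified CYP1A1. Those passing a threshold such as 30% inhibition entered singleton dose-response, highest concentration 20 uM. Signal was fluorescence measured after 1 hour.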

Test [20] concerns the target human CYP2A6, CYP2A6 (gene 1548) (UniProt P11509). Put plainly: NVS_ADME_hCYP2A6: NovaScreen (NVS) CYP450-related Enzyme Activity (ADME) Assay for human CYP2A6 (AID 2283099; active means hit-call score of the fitted dose curve at least 0.9, where 1 is the maximum). In outline: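 Recombinant human CYP2A6 from insect cells was incubated with chemical for 0.5 h and activity read by fluorescence. Single-concentration duplicates at 10 uM preceded concentration-response testing to 20 uM, with activity referenced to acetonitrile.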

Results filed as inconclusive are left out. Activity calls are given as the source filed them. How the source made its calls, unless noted: active means hit-call score of the fitted dose curve at least 0.9, where 1 is the maximum; inactive means score below 0.9.

Tumor necrosis factor (Homo sapiens), sequence (P01375 whole entry, looked up): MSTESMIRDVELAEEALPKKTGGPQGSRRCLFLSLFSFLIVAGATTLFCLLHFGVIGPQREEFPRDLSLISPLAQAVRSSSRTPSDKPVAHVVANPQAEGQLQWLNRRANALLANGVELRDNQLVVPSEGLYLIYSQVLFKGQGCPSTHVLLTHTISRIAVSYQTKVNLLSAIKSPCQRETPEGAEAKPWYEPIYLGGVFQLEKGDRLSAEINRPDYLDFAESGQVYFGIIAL
E-selectin (Homo sapiens), sequence (P16581 whole entry, looked up): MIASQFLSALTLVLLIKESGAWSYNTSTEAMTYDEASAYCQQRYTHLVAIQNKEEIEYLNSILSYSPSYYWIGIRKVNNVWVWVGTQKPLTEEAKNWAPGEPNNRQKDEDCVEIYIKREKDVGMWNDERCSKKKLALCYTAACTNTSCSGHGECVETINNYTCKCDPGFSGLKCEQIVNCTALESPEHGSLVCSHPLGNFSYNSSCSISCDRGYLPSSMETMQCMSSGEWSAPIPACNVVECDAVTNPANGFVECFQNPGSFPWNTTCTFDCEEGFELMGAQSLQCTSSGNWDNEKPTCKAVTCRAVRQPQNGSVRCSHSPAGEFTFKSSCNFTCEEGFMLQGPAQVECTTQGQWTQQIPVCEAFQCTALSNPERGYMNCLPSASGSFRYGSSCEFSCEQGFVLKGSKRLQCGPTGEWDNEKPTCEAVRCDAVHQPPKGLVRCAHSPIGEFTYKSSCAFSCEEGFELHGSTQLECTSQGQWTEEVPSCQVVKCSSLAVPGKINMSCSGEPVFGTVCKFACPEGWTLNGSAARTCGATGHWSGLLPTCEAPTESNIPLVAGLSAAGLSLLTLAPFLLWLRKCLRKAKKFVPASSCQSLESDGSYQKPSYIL
human CYP1A1, CYP1A1 (gene 1543), sequence (P04798 whole entry, looked up): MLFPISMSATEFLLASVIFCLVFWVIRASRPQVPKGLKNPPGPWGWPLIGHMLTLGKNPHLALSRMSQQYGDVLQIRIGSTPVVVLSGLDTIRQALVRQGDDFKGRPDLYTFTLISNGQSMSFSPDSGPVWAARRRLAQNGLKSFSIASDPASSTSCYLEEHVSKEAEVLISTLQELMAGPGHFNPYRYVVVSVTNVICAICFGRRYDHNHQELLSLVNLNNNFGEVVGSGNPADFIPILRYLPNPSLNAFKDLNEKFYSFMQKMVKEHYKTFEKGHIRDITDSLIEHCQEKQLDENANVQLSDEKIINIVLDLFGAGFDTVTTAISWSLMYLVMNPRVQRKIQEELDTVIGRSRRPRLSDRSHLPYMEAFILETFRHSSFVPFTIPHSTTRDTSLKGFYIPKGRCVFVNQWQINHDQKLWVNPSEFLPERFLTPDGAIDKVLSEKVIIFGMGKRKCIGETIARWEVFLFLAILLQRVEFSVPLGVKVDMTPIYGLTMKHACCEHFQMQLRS
human CYP2A6, CYP2A6 (gene 1548), sequence (P11509 whole entry, looked up): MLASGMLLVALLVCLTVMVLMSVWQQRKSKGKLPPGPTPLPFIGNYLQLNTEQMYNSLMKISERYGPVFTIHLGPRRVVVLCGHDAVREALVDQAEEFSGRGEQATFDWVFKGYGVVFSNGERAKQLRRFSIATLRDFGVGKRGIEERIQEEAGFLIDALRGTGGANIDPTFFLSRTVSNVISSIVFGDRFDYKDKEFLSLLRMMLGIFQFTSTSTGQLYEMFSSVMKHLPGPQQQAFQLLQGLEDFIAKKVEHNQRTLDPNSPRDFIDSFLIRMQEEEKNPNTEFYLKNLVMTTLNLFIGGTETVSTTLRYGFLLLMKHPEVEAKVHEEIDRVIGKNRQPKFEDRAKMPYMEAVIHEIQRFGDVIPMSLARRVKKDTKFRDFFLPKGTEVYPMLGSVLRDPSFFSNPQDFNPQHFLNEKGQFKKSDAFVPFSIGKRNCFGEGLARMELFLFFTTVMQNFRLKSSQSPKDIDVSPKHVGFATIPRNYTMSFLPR

Take `COC(=O)c1ccccc1S(=O)(=O)NC(=O)N(C)c1nc(C)nc(OC)n1`: the outcome in test [1], in test [2], in [3], in [4], in test [5] and in [6] was inactive. Moreover, the result in [7], in test [8], in test [9], in [10], in test [11] and in test [12] was inactive. Moreover, the result in test [13], in test [14], in test [15], in test [16] and in test [17] was inactive.

For the compound `COP(=O)(OC)OC=C(Cl)Cl`, the result in [1], in test [2], in test [3], in [5], in test [8] and in test [9] was inactive. For the same compound, the outcome in test [10], in [13], in [14], in test [15], in test [17] and in test [18] was inactive. In addition, the concentration at half-maximal activity (AC50) in test [4] was 20 µM (active); in test [6] it was 4.96 µM (active); in [7], 30.1 µM (active); in [11] it was 17.5 µM (active); in [12] it was 28.9 µM (active); in test [16], 20 µM (active).

For the compound `CC[C@H](C)[C@H]1O[C@]2(C=C[C@@H]1C)C[C@@H]1C[C@@H](C/C=C(\C)[C@@H](O[C@H]3C[C@H](OC)[C@@H](O[C@H]4C[C@H](OC)[C@@H](O)[C@H](C)O4)[C@H](C)O3)[C@@H](C)/C=C/C=C3\CO[C@@H]4[C@H](O)C(C)=C[C@@H](C(=O)O1)[C@]34O)O2` (tested in a mixture with another compound), the half-maximal activity concentration (AC50) in test [1] was 6.51 µM (active); in test [2], 8.83 µM (active); in test [4], 9.77 µM (active); in test [6] it was 10.3 µM (active); in test [7], 6.17 µM (active); in [8], 7.86 µM (active). For the same compound, the AC50 is 5.74 µM (active) in test [9]; 7.28 µM (active) in [10]; 5.58 µM (active) in test [11]; 5.19 µM (active) in test [12]; 10.8 µM (active) in test [13]; 6.1 µM (active) in test [14]. In addition, the AC50 is 4.07 µM (active) in test [15], 4.56 µM (active) in test [16] and 5.54 µM (active) in test [17]. Besides, the result in test [3], in [5], in test [18] and in test [19] was inactive.

Take `O=C1c2ccccc2C(=O)N1SC(Cl)(Cl)Cl`: the outcome in test [1], in [2], in [3], in test [4], in [5] and in test [7] was inactive. Besides, the outcome in test [8], in test [9], in test [10], in [11], in [12] and in test [13] was inactive. In addition, the outcome in test [14], in [15] and in [17] was inactive. Further, the AC50 in test [6] was 32 µM (active); in test [16] it was 23.4 µM (active); in test [18], 1.01 µM (active).

With `COc1nn(CSP(=S)(OC)OC)c(=O)s1`, the result in [1], in test [2], in test [4], in [5], in [6] and in test [7] was inactive. The outcome in [8], in test [9], in [10], in test [11], in test [12] and in test [13] was inactive. For the same compound, the result in [14], in test [15], in [16] and in test [17] was inactive. Further, the AC50 in test [3] is 12.6 µM (active); in test [18], 1.23 µM (active); in test [20], 6.42 µM (active); in test [19], 5.47 µM (active).

In the case of `CCS(=O)(=O)c1cccnc1S(=O)(=O)NC(=O)Nc1nc(OC)cc(OC)n1`, the result in test [1], in test [2], in [4], in test [5], in [7] and in test [8] was inactive. Further, the result in test [9], in test [10], in test [11], in [12], in [13] and in test [14] was inactive. In addition, the outcome in [15], in test [16] and in test [17] was inactive. Moreover, the values for the AC50 in [3] and in test [6] were 2.31 µM (active) and 1.75 µM (active), respectively.
